Results taken from the OligoGym collection.

Biological target: DCPS
Experiment: pooled miR-30 sensor sort-seq; sequence = guide strand
Settings: shRNA
Note: reference of the scale not given here.

Sequence | sensor-assay potency score (higher = more potent)
TTATACACCCACTGGATGCTGA | -0.178
TAGGAAAATGATTTTGTCCCGC | -0.432
TAGTCATCTCCCGTCTCTCGGA | -0.952
TTCAATACTAGGAATAAGCCGG | -0.221
TACCATTTCCAACTCCTGCCTC | -0.586
TTTTAGAAAATTCACTTGGAGA | -0.97
TTGTCTTGGAGGGAACAAGTGA | -0.588
TATTCCTGTAGTCATCTCCCGT | -0.287
TTCTGCAGTCTGAAGCCGGAGA | -0.8
TTACATCATTCAGTTGTCTTGG | 0.191
TTCTGCAGGTGTTTCTCTGTGG | 0.117

Biological target: DCST1
Experiment: as above
Settings: shRNA

Sequence | sensor-assay potency score (higher = more potent)
TTGTAGAGGAACAGGATCCGCT | -0.486
TTCTTCGTAGATGTTCATGGGG | 0.19
ATCGGTACTGCAGCTCTCCAGT | -0.753
TTGATCTGCAGCTCCACGGTGC | -0.609
TAGGTCATTGTAGAGGAACAGG | -1.31
TATCCCAGGACAAAGAGCCTGC | -0.178
TCTTCGTAGATGTTCATGGGGT | -0.405
TTGGGTACTAGTAGGAGGCTGG | 0.466
TTCTTTGCCCTCTTGTGCCATT | -1.23
TTTGCTACTCAGCAGGTCCTTG | -0.773
TACAAGAACATAATCTTCTGTT | 0.614
TAACAGGCAGAGACACACTAAC | -1.38

Biological target: DCTN6
Experiment: as above
Settings: shRNA

Sequence | sensor-assay potency score (higher = more potent)
TTTAGGTTGCAACAAGCCCCAA | -1.26
TAGGTTTTGGTTCTGGATCTTC | -0.00342
TTTCACTTTCTACACATACAAC | -1.58
TTAAGAGTACATAAACACTGTG | -0.096
TTTCTACACATACAACTGCTCC | -0.672
TAAGAGTACATAAACACTGTGG | -0.0797
TAATTCTTGCTTTAGGGTGGAT | -0.47
TTTCATAGTCTTCTTTAGGTGG | -0.245
TTTCATCAAGAAATCCAGCTGT | 0.825
TTAGGGTGGATCACTGTCCGAG | -0.692
TAGATCACCGTATTCTCAGGGA | 0.157

Biological target: DCX
Experiment: as above
Settings: shRNA

Sequence | sensor-assay potency score (higher = more potent)
TTCGGTAGAAGCTACAGTGGGC | 0.324
TATTCATCTTGTTTTCTCCTGG | 0.366
TTGATCACAATGCTGTTCCTTA | 0.503
TTTCATTTAAATCAACTCCGAT | -0.0704
TTTATTTCCATAGCAAACTGGA | -0.272
TAAATTAACACCTACAATCTGG | -0.105
